RORg inh: ROR gamma (mouse) transcription inhibition. 5.4% of 310,000 active. Potency, µM (titrated, usually from 53.6 µM), without a hit: at the top dose activity change, negative = inhibition, hits mostly inhibitors. Drosophila S2 Gal4-RORgamma UAS-luciferase reporter, 20 h. P51450; further: nearly all actives have a fitted effect of over 60% in size
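A Gal4/UAS one-hybrid system in insect cells: metallothionein-promoter Gal4–ROR gamma fusion plus Photinus luciferase reporter. Copper sulfate 700 uM final, 20 hr ambient incubation, luminescent detection after 10 min with reagent.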
TDP1 inh: inhibitors of human tyrosyl-DNA phosphodiesterase TDP1 | Q9NUW8 | 0.28% of 350,000 active | recombinant TDP1, AlphaScreen DNA substrate cleavage | Potency, µM (top dose mostly 130 µM), for inactives: at the highest dose activity change, negative = inhibition, usual class: inhibitors | AID 485290; further: nearly all actives have a fitted effect of over 40% in size
Target sequence (Q9NUW8 whole entry, looked up): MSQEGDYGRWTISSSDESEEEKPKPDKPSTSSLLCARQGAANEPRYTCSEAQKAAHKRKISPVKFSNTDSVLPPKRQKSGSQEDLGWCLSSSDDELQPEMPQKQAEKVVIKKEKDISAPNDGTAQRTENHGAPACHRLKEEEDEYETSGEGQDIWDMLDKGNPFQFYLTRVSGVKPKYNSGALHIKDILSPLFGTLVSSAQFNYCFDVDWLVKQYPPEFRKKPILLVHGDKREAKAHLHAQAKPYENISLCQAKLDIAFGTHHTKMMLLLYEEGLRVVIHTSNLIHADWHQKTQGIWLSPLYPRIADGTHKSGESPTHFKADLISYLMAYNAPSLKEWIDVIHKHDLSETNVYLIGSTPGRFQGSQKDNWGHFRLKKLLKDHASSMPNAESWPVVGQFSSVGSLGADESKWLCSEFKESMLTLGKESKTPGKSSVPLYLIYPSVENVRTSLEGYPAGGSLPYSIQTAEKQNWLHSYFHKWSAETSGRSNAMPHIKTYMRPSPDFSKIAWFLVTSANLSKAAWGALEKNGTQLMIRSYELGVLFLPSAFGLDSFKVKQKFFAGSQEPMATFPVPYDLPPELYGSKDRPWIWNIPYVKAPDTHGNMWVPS
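Tdp1 1 nM final; 15 min RT w/ cpd; substrate 15 nM, 5 min; beads 10 ug/ml, 10 min; AlphaScreen read. Neg ctrl: no enzyme.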
DT40 TDP1 CPT: growth inhibition of DT40 Tdp1-/-;hTDP1 cells with camptothecin (screen for TDP1 inhibitors); chicken DT40 Tdp1-/-;hTDP1 cells + 20 nM CPT, ATP luminescence, 48 h; Potency, µM (titrated, usually from 46.2 µM), for the others: at the highest dose activity change, negative = growth inhibition, usual class: inhibitors; 12% of 420,000 active; further: nearly all actives have a fitted effect of over 55% in size
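Chicken DT40 Tdp1-/- cells stably complemented with human TDP1 were seeded at 400 cells/well in medium containing 20 nM camptothecin, exposed to pin-transferred compounds, and grown at 37 °C for at least 48 hr. Viability was read as ATP luminescence.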
VP16 counter: Gal4-VP16 reporter inhibition counter-screen; Drosophila S2 Gal4-VP16 UAS-luciferase, luminescence, 20 h; Potency, µM (titrated, usually from 53.6 µM), for the others: at the top dose activity, negative = inhibition, most hits filed as inhibitors; 3.5% of 310,000 active; AID 2546;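 further: Gal4-VP16 expression switched on by copper sulfate through the metallothionein promoter; nearly all actives have a fitted effect of over 50% in size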
TDP1 cell noCPT: qHTS for Inhibitors of human tyrosyl-DNA phosphodiesterase 1 (TDP1): qHTS in cells in absence of CPT; 15% of 420,000 active; DT40 Tdp1-/- hTDP1 cells, no CPT, ATP luminescence, 48 h; Potency, µM (top dose mostly 46.2 µM), for inactives: at the top dose activity change, negative = growth inhibition, actives largely listed as inhibitors; further: nearly all actives have a fitted effect of over 55% in size
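Cells were dispensed at 400 per well, compounds added by pin tool, plates incubated ≥48 hr at 37 °C, then CellTiter-Glo added for 30 min at room temperature before luminescence reading. Line: DT40 Tdp1-/- complemented with hTDP1; camptothecin omitted.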
Starred values were filed as active, the others as inactive; ? = inconclusive; . = no result shown; ! = a repeat was not active; [ ] = another dose, or the depositor's remark. The list is not random: actives were taken first. Their share in the collection is about 19%. The call rests on the fitted dose curve; in most records, active means well fitted curve in the direction sought with a large enough effect; inconclusive means small, poorly fitted or top-dose-only effect, or another doubt; inactive means no such curve, though single readings can be large; an effect the other way counts as inactive or inconclusive. On the % scale 0 is the no-effect control and ±100 the full control effect; potency means the concentration at half of the fitted maximal effect.

SMILES	RORg inh	TDP1 inh	DT40 TDP1 CPT	VP16 counter	TDP1 cell noCPT
COc1ccc(C2c3c(ncn(Cc4ccco4)c3=N)Oc3ccc4ccccc4c32)cc1 (stereo not given)	18µM*	-5%	?	8.9µM*	16µM*
O=C(C[n+]1ccn(-c2ccccc2)c1)c1ccc([N+](=O)[O-])cc1	.	2%	15µM*	.	16µM*
COc1cccc(CNc2ccc(F)c(Cl)c2)c1	31%	0%	-8%	6%	-16%
Cc1occc1C(=O)N/N=C/c1cccs1	?	0%	-10%	-7%	-19%
CC(/C=C/C=C/c1ccccc1)=N/NC(=O)C(O)c1ccccc1 (stereo not given)	-41%	.	-9%	-10%	18µM*
COc1ccccc1Nc1nn2c(=O)c3ccc(C(=O)N4CCCCC4)cc3nc2s1	44%	4%	13µM*	-3%	16µM*
CC(O)CNc1nc2c(c(=O)n(Cc3ccc(Cl)cc3)c(=O)n2C)n1C (stereo not given)	21%	9%	?	-6%	?
CCOc1ccc(NC(=O)N(O)C2(C#N)CCCCC2)cc1	.	.	-1%	.	4%
COc1ccccc1NCCC(=O)OCC(=O)NC1CC1	28%	3%	16%	-5%	-12%
CC(C)(C)CN1C(N)=NC[C@@H]1Cc1ccccc1	.	.	-2%	.	-27%
CCCc1nnc(NC(=O)CCS(=O)(=O)c2ccccc2)s1	0%	-13%	2.3µM*	-8%	5.2µM*
CCOC(=O)C1CCN(C(=O)CCS(=O)(=O)c2cc3c(cc2Cl)NC(=O)CO3)CC1	.	1%	.	.	.
CC(C)(C)n1nc2c(c1NC(=O)c1c(F)cccc1F)CS(=O)(=O)C2	-9%	3%	-5%	2%	7%
COc1ccc2nc(N3CCC(C)CC3)c(C#N)cc2c1	?	0%	?	?	?
COc1ccc(/C=N/n2c(C3CCCCC3)n[nH]c2=S)c(OC)c1	3.5µM*	.	-17%	7.1µM*	?
Cc1cc(S(=O)(=O)Nc2ccc3ccccc3c2)c(C)s1	-40%	0%	10µM*	?	11µM*
O=C(CSc1nnc(-c2ccccc2)n1Cc1ccccc1)NNC(=O)c1ccccc1O	7%	8%	16µM*	-12%	26µM*
Nc1c(NC/C=C\COc2cc(CN3CCCCC3)ccn2)c(=O)c1=O	.	.	-10%	.	-18%
COc1ccc(CNCCS(=O)(=O)NC2CCCCC2)cc1	.	.	-1%	.	?
COc1cccc(N2CCN(C(=O)c3oc4ccccc4c3NC(=O)Cc3ccc(OC)c(OC)c3)CC2)c1	2%	7%	16µM*	-8%	?
C[C@@H]1CC=C[C@@H]2[C@H]1C(=O)N(Cc1ccccc1)[C@H]2c1ccccc1Br	10%	-5%[56.1 µM]	18µM*	?	16µM*
Cc1ccccc1NC(=O)NCCc1c[nH]c2ccccc12	?	8%	-1%	4%	?
COc1ccccc1NC(=O)c1nnn(Cc2ccccc2)c1NC(C)=O	31%	-1%	-16%	-4%	-13%
O=C(Nc1ccc(O)cc1)c1ccc(NC(=O)c2cccs2)cc1	?	-5%	?	-8%	?
Cc1cccc(Nc2nc(CC(=O)O)cs2)c1	?	10%	-3%	?	-25%
SMILES	RORg inh	TDP1 inh	DT40 TDP1 CPT	VP16 counter	TDP1 cell noCPT
CCOC(=O)c1[nH]c(CN2CCN(c3ccc(OC)cc3)CC2)c(C(=O)OCC)c1C	34%	8%[0.0935 µM]	-23%	-24%	13µM*
O=C(CN1CCCC1)N/N=C/c1c(O)ccc2ccccc12	3.2µM*	2%	?	3.2µM*	?
CN1CCN(C2CC(=O)N(c3ccc4c(c3)OCCO4)C2=O)CC1 (stereo not given)	-18%	1%	2%	-4%	-3%
O=C(CCc1ccccc1)NC(=S)NCc1ccco1	7.9µM*	8%	12%	?	21µM*
Cn1cccc1-c1cc(C(=O)N/N=C/c2cc(Br)ccc2O)[nH]n1	7.1µM*	79µM*	5.8µM*	10µM*	4.1µM*
Cc1cc(Br)ccc1NC(=O)CN(C)C(=O)c1ccc2ccccc2n1	.	0%	-8%	.	-4%
Cc1ccc(CC(=O)OCCNC(=O)c2cccnc2)cc1	-9%	-2%	-7%	1%	-14%
O=C(O)/C=C\C(=O)Nc1ccc(Oc2ccccc2)cc1	-8%	6%	-7%	-6%	-2%
CC(C)(C)NC(=O)CCN(/N=C/c1ccccc1)C1=NS(=O)(=O)c2ccccc21	41%	.	?	0%	16µM*
CCCCNC(=O)C1(C)CCCCN1Cc1ccc(OCc2ccccc2)cc1 (stereo not given)	.	.	21µM*	.	21µM*
O=C(NCCOc1ccc(Cl)cc1)C1CC(=O)N(c2ccc(F)cc2)C1 (stereo not given)	-42%	5%	?	-1%	-23%
Cc1c(Br)c([N+](=O)[O-])nn1C(C)C(=O)Nc1ccc2c(c1)OCO2 (stereo not given)	10%	0%	-24%	-3%	-29%
COCCCN=C1NN=C(c2cc(C)n(Cc3ccccc3Cl)c2C)CS1	?	7%	?	13%	2.3µM*
Cc1cc(C)cc(NC(=O)Cn2cc(C(=O)C3CCCCC3)c3ccccc32)c1	.	-2%	18µM*	.	23µM*
CC[C@](N)(CCC(=O)O)C(=O)O	-24%	1%	-2%	?	19µM*!
CCN(CC)C(=O)COc1ccc2oc(C)c(C(=O)OC(C)C)c2c1	-12%	-2%	?	7%	16µM*
CCCOc1ccc2nc(NC(=O)OC)[nH]c2c1	-25%	5%	0.094µM*	23%	0.15µM*
COc1ccccc1CNC(=O)c1ccc(-c2nc(CS(=O)(=O)c3ccc(C)cc3)c(C)o2)cc1	.	3%	?	.	23µM*
CC(C)Cn1c(=O)c2c(nc3n2CCCN3CCc2ccccc2)n(C)c1=O	-6%	3%	16µM*	-3%	15µM*
COc1ccc(C(=O)N/N=C/c2cc(Br)ccc2O)cc1OC	3.2µM*	.	2.3µM*	4.5µM*	3.3µM*
O=C(Nc1ccccc1Cl)C1CCCN(c2ncnc3c2nc2n3CCCCC2)C1 (stereo not given)	28%	1%	?	-4%	15µM*
CS(=O)(=O)Nc1ccc(C2=NN(S(C)(=O)=O)C(c3ccc4nccnc4c3)C2)cc1 (stereo not given)	34%	3%	-19%	-2%	1%
Fc1ccc(C[n+]2csc3ccccc32)cc1	?	9%	1µM*	-17%	0.92µM*

Bioassay records: PubChem, National Center for Advancing Translational Sciences (NCATS)
